Data on three compounds can be found in PubChem BioAssay (EPA / NIEHS).

Read-out in assay [1]: CFLAR gene, CFLAR (gene 8837)
Briefly: LTEA_HepaRG_CFLAR: Life Technologies and Expression Analysis (LTEA) Assay for CFLAR gene using HepaRG (AID 2283455). Particulars: mRNA level, 48 h; actives raise or lower the signal. The procedure, abridged:
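Differentiated HepaRG cells in serum-free induction medium were exposed 48 h in duplicate to eight half-log concentrations up to 100 uM in 0.5% DMSO; mRNA measured by TaqMan qRT-PCR, normalized to ACTB, GAPDH, POLR2A; bidirectional fitting versus DMSO.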

Read-out in assay [2]: Forkhead box O1 (FOXO1), FOXO1 (gene 2308)
Briefly: LTEA_HepaRG_FOXO1: Life Technologies and Expression Analysis (LTEA) Assay for Forkhead box O1 (FOXO1) using HepaRG (AID 2283456). Particulars: mRNA level, 48 h; actives raise or lower the signal. The essentials:
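Differentiated HepaRG cells, in serum-free induction medium with 0.5% DMSO, exposed 48 h in duplicate to 8-point half-log series from 100 uM. FOXO1 mRNA measured by TaqMan qRT-PCR, normalized to ACTB, GAPDH, POLR2A; bidirectional fit versus DMSO.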

Read-out in assay [3]: growth arrest and DNA damage 45 (GADD45A), GADD45A (gene 1647)
In words: LTEA_HepaRG_GADD45A: Life Technologies and Expression Analysis (LTEA) Assay for growth arrest and DNA damage 45 (GADD45A) using HepaRG (AID 2283458). Particulars: mRNA level, 48 h; actives raise or lower the signal. The procedure, abridged: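 Differentiated HepaRG cells exposed 48 h in serum-free induction medium to 8 concentrations, top 100 uM in half-log steps, 0.5% DMSO. GADD45A mRNA quantified by qRT-PCR, normalized to ACTB, GAPDH and POLR2A; bidirectional fit versus DMSO.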

Read-out in assay [4]: Forkhead box O3 (FOXO3), FOXO3 (gene 2309)
Briefly: LTEA_HepaRG_FOXO3: Life Technologies and Expression Analysis (LTEA) Assay for Forkhead box O3 (FOXO3) using HepaRG (AID 2283459). Particulars: mRNA level, 48 h; actives raise or lower the signal. The essentials:
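Differentiated human HepaRG cells, 48 h post-plating, exposed in duplicate for 48 h in serum-free induction medium; 8-point half-log series from 100 uM in 0.5% DMSO. FOXO3 mRNA by TaqMan qRT-PCR, normalized to ACTB/GAPDH/POLR2A; bidirectional fit versus DMSO.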

Read-out in assay [5]: ABC Transporter (ABCB1), ABCB1 (gene 5243)
In words: LTEA_HepaRG_ABCB1: Life Technologies and Expression Analysis (LTEA) Assay for ABC Transporter (ABCB1) using HepaRG (AID 2283460). Particulars: mRNA level, 48 h; actives raise or lower the signal. The essentials: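 HepaRG cells exposed in duplicate for 48 h in serum-free induction medium to eight half-log concentrations up to 100 uM in 0.5% DMSO. ABCB1 mRNA quantified by qRT-PCR, normalised to ACTB, GAPDH and POLR2A; fitted bidirectionally versus DMSO.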

Read-out in assay [6]: growth arrest and DNA damage 45 (GADD45B), GADD45B (gene 4616)
In words: LTEA_HepaRG_GADD45B: Life Technologies and Expression Analysis (LTEA) Assay for growth arrest and DNA damage 45 (GADD45B) using HepaRG (AID 2283461). Conditions: mRNA level, 48 h; actives raise or lower the signal. The procedure, abridged: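 Transcript level quantified by Fluidigm TaqMan qRT-PCR with three housekeeping genes for normalization, analyzed for up- or down-regulation against 0.5% DMSO. HepaRG cultures dosed 48 h at eight half-log concentrations up to 100 uM, duplicates.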

Read-out in assay [7]: ABC Transporter (ABCC3), ABCC3 (gene 8714)
Briefly: LTEA_HepaRG_ABCC3: Life Technologies and Expression Analysis (LTEA) Assay for ABC Transporter (ABCC3) using HepaRG (AID 2283462). Conditions: mRNA level, 48 h; actives raise or lower the signal. The essentials: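 Transcript level by TaqMan qRT-PCR, normalised to three housekeeping genes, fitted in both directions relative to vehicle. Chemicals tested in duplicate at eight half-log concentrations up to 100 uM for 48 h on HepaRG cells (0.5% DMSO).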

Read-out in assay [8]: ABC Transporter (ABCB11), ABCB11 (gene 8647)
Briefly: LTEA_HepaRG_ABCB11: Life Technologies and Expression Analysis (LTEA) Assay for ABC Transporter (ABCB11) using HepaRG (AID 2283463). Particulars: mRNA level, 48 h; actives raise or lower the signal. The essentials: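 Differentiated human HepaRG cells in serum-free induction medium, dosed in duplicate for 48 h. Eight-point half-log series from 100 uM in 0.5% DMSO; ABCB11 mRNA by qRT-PCR, normalized to ACTB, GAPDH, POLR2A, fitted bidirectionally versus DMSO.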

Read-out in assay [9]: ABC Transporter (ABCC2), ABCC2 (gene 1244)
Briefly: LTEA_HepaRG_ABCC2: Life Technologies and Expression Analysis (LTEA) Assay for ABC Transporter (ABCC2) using HepaRG (AID 2283464). Particulars: mRNA level, 48 h; actives raise or lower the signal. The procedure, abridged:
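Endpoint is ABCC2 transcript level from qRT-PCR, normalized to three housekeeping genes and fitted bidirectionally relative to DMSO. Human HepaRG cells received test chemical for 48 h at up to 100 uM (8 points, half-log steps, 0.5% DMSO), duplicate wells.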

Read-out in assay [10]: Broad substrate specificity ATP-binding cassette transporter ABCG2 (Homo sapiens) (UniProt Q9UNQ0)
In words: LTEA_HepaRG_ABCG2: Life Technologies and Expression Analysis (LTEA) Assay for ABC Transporter (ABCG2) using HepaRG (AID 2283465). Particulars: mRNA level, 48 h; actives raise or lower the signal. The procedure, abridged: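 Differentiated HepaRG cells were exposed for 48 h in serum-free induction medium to 8 half-log concentrations, top 100 uM, in 0.5% DMSO. ABCG2 mRNA was measured by qRT-PCR, normalized to ACTB, GAPDH and POLR2A, with bidirectional fitting versus DMSO.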

Read-out in assay [11]: ATP-citrate lyase (ACLY), ACLY (gene 47)
Briefly: LTEA_HepaRG_ACLY: Life Technologies and Expression Analysis (LTEA) Assay for ATP-citrate lyase (ACLY) using HepaRG (AID 2283466). Particulars: mRNA level, 48 h; actives raise or lower the signal. The procedure, abridged: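 Differentiated HepaRG cells exposed 48 h in serum-free induction medium to eight half-log concentrations up to 100 uM in 0.5% DMSO, duplicates. Transcript measured by Fluidigm TaqMan qRT-PCR, normalized to ACTB, GAPDH, POLR2A; bidirectional fit versus DMSO.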

Read-out in assay [12]: Peroxisomal acyl-coenzyme A oxidase 1 (ACOX1) gene, ACOX1 (gene 51)
In words: LTEA_HepaRG_ACOX1: Life Technologies and Expression Analysis (LTEA) Assay for Peroxisomal acyl-coenzyme A oxidase 1 (ACOX1) gene using HepaRG (AID 2283467). Conditions: mRNA level, 48 h; actives raise or lower the signal. The procedure, abridged:
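HepaRG cells, plated 48 h then switched to serum-free induction medium, were exposed in duplicate for 48 h to 8-point half-log concentrations up to 100 uM in 0.5% DMSO. ACOX1 mRNA was measured by qRT-PCR, normalized to ACTB/GAPDH/POLR2A, and fitted bidirectionally versus DMSO.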

Read-out in assay [13]: Alkaline Phosphatase, Placental (ALPP) gene, ALPP (gene 250)
Briefly: LTEA_HepaRG_ALPP: Life Technologies and Expression Analysis (LTEA) Assay for Alkaline Phosphatase, Placental (ALPP) gene using HepaRG (AID 2283468). Conditions: mRNA level, 48 h; actives raise or lower the signal. The procedure, abridged: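 ALPP transcript level, measured by qRT-PCR and normalized to three housekeeping genes (ACTB, GAPDH, POLR2A), after 48 h dosing of differentiated HepaRG in serum-free induction medium. Top concentration 100 uM with half-log dilutions (8 points, 0.5% DMSO, duplicates); bidirectional fitting relative to DMSO.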

Read-out in assay [14]: Bcl-2 (BAD) gene, BAD (gene 572)
In words: LTEA_HepaRG_BAD: Life Technologies and Expression Analysis (LTEA) Assay for Bcl-2 (BAD) gene using HepaRG (AID 2283469). Conditions: mRNA level, 48 h; actives raise or lower the signal. The essentials:
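Differentiated HepaRG cells were exposed in duplicate in 0.5% DMSO for 48 h to eight-point half-log concentrations up to 100 uM. BAD mRNA was measured by Fluidigm TaqMan qRT-PCR, normalized to ACTB, GAPDH and POLR2A, and fitted bidirectionally against DMSO.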

Read-out in assay [15]: Bcl-2 (BAX) gene, BAX (gene 581)
Briefly: LTEA_HepaRG_BAX: Life Technologies and Expression Analysis (LTEA) Assay for Bcl-2 (BAX) gene using HepaRG (AID 2283470). Particulars: mRNA level, 48 h; actives raise or lower the signal. The procedure, abridged:
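Differentiated HepaRG cells exposed 48 h in serum-free induction medium, eight half-log concentrations from 100 uM, in duplicate, 0.5% DMSO vehicle. BAX mRNA by TaqMan qRT-PCR, normalised to ACTB, GAPDH and POLR2A.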

Read-out in assay [16]: Alpha-fetoprotein (AFP) gene, AFP (gene 174)
Briefly: LTEA_HepaRG_AFP: Life Technologies and Expression Analysis (LTEA) Assay for Alpha-fetoprotein (AFP) gene using HepaRG (AID 2283472). Particulars: mRNA level, 48 h; actives raise or lower the signal. The essentials:
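Differentiated human HepaRG cells exposed 48 h in serum-free induction medium, 8-point half-log series from 100 uM in 0.5% DMSO, duplicate. AFP mRNA by qRT-PCR, normalized to ACTB, GAPDH, POLR2A; bidirectional fit vs DMSO.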

Read-out in another assay: BCL2L11 (gene 10018)
Briefly: LTEA_HepaRG_BCL2L11: Life Technologies and Expression Analysis (LTEA) Assay for Bcl-2 (BCL2L11) gene using HepaRG (AID 2283473). Particulars: mRNA level, 48 h; actives raise or lower the signal. The procedure, abridged: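 BCL2L11 transcript levels are measured by Fluidigm qRT-PCR, normalized to three housekeeping genes. HepaRG cultures were plated 48 h, then treated 48 h with test chemical (top 100 uM, half-log, 0.5% DMSO vehicle); curves were fitted bidirectionally against DMSO.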

Read-out in assay [17]: Apolipoprotein A-V (APOA5) gene, APOA5 (gene 116519)
In words: LTEA_HepaRG_APOA5: Life Technologies and Expression Analysis (LTEA) Assay for Apolipoprotein A-V (APOA5) gene using HepaRG (AID 2283474). Conditions: mRNA level, 48 h; actives raise or lower the signal. The procedure, abridged: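 APOA5 transcript levels were quantified by qRT-PCR, normalized to three housekeeping genes, after 48 h chemical treatment of HepaRG cells (8 points, 100 uM maximum, half-log steps, 0.5% DMSO). Curves fitted in both directions against vehicle.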

Assay [18] can be described thus: CEETOX_H295R_TESTO: CeeTox H295R High-throughput Steroidogenesis Assay for Testosterone (TESTO) (AID 2283457). Conditions: actives raise or lower the signal. The essentials:
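Testosterone secreted into the medium over 48 h by H295R cells (maximum passage 10) was quantified by LC-MS/MS after MTBE extraction. Fitted in both directions against DMSO, with concentrations diluted until MTT viability was ≥70%.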

Read-out in assay [19]: adenosine kinase (ADK) gene, ADK (gene 132)
In words: LTEA_HepaRG_ADK: Life Technologies and Expression Analysis (LTEA) Assay for adenosine kinase (ADK) gene using HepaRG (AID 2283471). Conditions: mRNA level, 48 h; actives raise or lower the signal. The procedure, abridged:
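ADK expression quantified by qRT-PCR, normalised to three housekeeping genes, after 48 h exposure of HepaRG cells to eight concentrations (top 100 uM, half-log steps, duplicate, 0.5% DMSO). Up- or down-regulation fitted relative to vehicle.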

Calls of active or inactive are those of the source. Rule for the calls: active = hit-call score of the fitted dose curve at least 0.9, where 1 is the maximum; inactive = score below 0.9.

Chain of Broad substrate specificity ATP-binding cassette transporter ABCG2 (Homo sapiens) (Q9UNQ0 whole entry, looked up): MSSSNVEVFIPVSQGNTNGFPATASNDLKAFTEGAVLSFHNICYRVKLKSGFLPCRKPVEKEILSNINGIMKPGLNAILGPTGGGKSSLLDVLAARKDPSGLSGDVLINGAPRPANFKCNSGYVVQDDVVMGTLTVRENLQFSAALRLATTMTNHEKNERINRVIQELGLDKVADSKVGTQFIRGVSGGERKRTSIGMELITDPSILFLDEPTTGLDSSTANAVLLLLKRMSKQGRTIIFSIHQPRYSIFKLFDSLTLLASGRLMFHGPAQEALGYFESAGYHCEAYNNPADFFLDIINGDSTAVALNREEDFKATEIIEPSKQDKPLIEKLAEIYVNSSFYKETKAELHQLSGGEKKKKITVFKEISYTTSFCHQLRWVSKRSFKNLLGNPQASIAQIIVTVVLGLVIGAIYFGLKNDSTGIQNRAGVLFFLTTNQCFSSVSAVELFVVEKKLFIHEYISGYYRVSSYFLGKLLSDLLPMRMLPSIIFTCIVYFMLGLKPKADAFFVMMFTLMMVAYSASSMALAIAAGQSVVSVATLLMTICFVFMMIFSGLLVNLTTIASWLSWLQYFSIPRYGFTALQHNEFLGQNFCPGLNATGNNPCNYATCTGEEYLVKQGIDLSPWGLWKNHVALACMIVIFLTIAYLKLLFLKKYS

In the case of `CCCCOC(=O)CC(CC(=O)OCCCC)(OC(C)=O)C(=O)OCCCC`, the compound was classed as inactive in [1], in [2], in assay [3], in [4], in assay [5] and in assay [6]. Besides, the compound was classed as inactive in assay [7], in [8], in [9], in assay [10], in assay [11] and in assay [12]. Besides, the compound was classed as inactive (in assay [13]; in assay [14]; in assay [15]; in assay [16]; in the assay with BCL2L11 (gene 10018); in assay [17]).

As to `NC(=O)c1nc(-c2cccc(-c3cc(F)ccc3OCC(F)(F)C(F)(F)F)c2)n[nH]1`, the call in [1], in assay [2], in assay [18], in [3], in assay [5] and in assay [8] was inactive. In addition, the outcome in [11], in assay [14], in [15], in assay [16] and in assay [17] was inactive. Also, the AC50 – broadly, the concentration giving half of the maximal activity seen – was 50 µM (active) in [4]; 77.2 µM (active) in assay [6]; 84 µM (active) in assay [7]; 89.8 µM (active) in assay [9]; 15.8 µM (active) in assay [10]; 81.4 µM (active) in assay [12]. Further, the AC50 is 3.42 µM (active) in assay [13], 92.8 µM (active) in [19] and 74.2 µM (active) in the assay with BCL2L11 (gene 10018).

As to `CC(C)(O)c1ccc(CNC(=O)c2cccnc2Oc2ccc3nonc3c2)cc1`, the outcome in assay [1], in [2], in [3], in assay [4], in [6] and in assay [7] was inactive. Also, the compound was called inactive in assay [8], in [10], in assay [11], in assay [12], in [13] and in [14]. For the same compound, the outcome (in assay [15]; in assay [16]; with BCL2L11 (gene 10018); in assay [17]) was inactive. Further, the AC50 in [5] and in assay [9] was 50 µM (active) throughout.
